Data from PubChem BioAssay (NCI).
The panel holds about 79,000 compounds, 15% with a hit somewhere; the sample as a whole holds those more often. Unmarked numbers belong to inactive results. Activity calls are given as the source filed them. Cut-off read from the data, not from the text of the source: active = growth inhibition above about 70%; inactive = the rest.

Assay: NCI Yeast Anticancer Drug Screen. Data for the rad50EPP+ strain (AID 151);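 note: 0% = growth of vehicle-treated control cultures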
Conditions: S. cerevisiae rad50 mutant strain, hits give high values
Procedure: Growth inhibition of yeast strains with defined genetic alterations is measured as a screen for potential anti-cancer activity. Selected strains with alterations in DNA damage repair or cell cycle control were exposed to compounds and growth inhibition was measured relative to vehicle treated controls. The strain used in this assay is rad50EPP+

With `CCOP(=O)(CC(C)P(=O)(OCC)OCC)OCC.C[CH2][Sn]([Cl])([Cl])[CH2]C` (stereo not given) as the compound, how does the growth inhibition (at 1.2 µM) read?
The growth inhibition was -1%.

What about the growth inhibition (at 3.7 µM) of the same compound?
The growth inhibition was 1%.

And the growth inhibition (at 11.0 µM)?
Its growth inhibition is 5%.

And the growth inhibition (at 33.0 µM)?
Its growth inhibition is 4%.

And the growth inhibition (at 100.0 µM)?
The growth inhibition was 4%.

Which results are given for `Cc1c([N+](=O)[O-])oc2ccc3ccccc3c12`?
growth inhibition (at 1.2 µM): 26%; growth inhibition (at 3.7 µM): 50%; growth inhibition (at 11.0 µM): 79% (active); growth inhibition (at 33.0 µM): 91% (active); growth inhibition (at 100.0 µM): 88% (active)

Which growth inhibition (at 1.2 µM) does the source give for `CCc1cccc(C(C)C)c1NC1=C([n+]2ccc(C)cc2)C(=O)c2ccccc2C1=O` here?
The growth inhibition was 0%.

And the growth inhibition (at 3.7 µM)?
Its growth inhibition is 7%.

What about the growth inhibition (at 11.0 µM) of the same compound?
The growth inhibition was 17%.

What about the growth inhibition (at 33.0 µM) of the same compound?
Its growth inhibition is 31%.

What about the growth inhibition (at 100.0 µM) of the same compound?
Its growth inhibition is 38%.

With `CC[C@]1(O)CC(OC2CC(N(C)C)C(O)C(C)O2)c2c(cc3c(c2O)C(=O)c2c(O)cccc2C3=O)[C@@H]1C(=O)OC` (stereo not given in full) as the compound, how does the growth inhibition (at 1.2 µM) read?
The growth inhibition was 6%.

What about the growth inhibition (at 3.7 µM) of the same compound?
Its growth inhibition is 12%.

What about the growth inhibition (at 11.0 µM) of the same compound?
The growth inhibition was 40%.

What about the growth inhibition (at 33.0 µM) of the same compound?
Its growth inhibition is 70% (active).

And the growth inhibition (at 100.0 µM)?
Its growth inhibition is 89% (active).

Which growth inhibition (at 1.2 µM) does the source give for `Br[Se]c1ccccn1` here?
The growth inhibition was -9%.

What about the growth inhibition (at 3.7 µM) of the same compound?
The growth inhibition was 59%.

What about the growth inhibition (at 11.0 µM) of the same compound?
The growth inhibition was 98% (active).

And the growth inhibition (at 33.0 µM)?
Its growth inhibition is 99% (active).

And the growth inhibition (at 100.0 µM)?
The growth inhibition was 98% (active).

Which growth inhibition (at 1.2 µM) does the source give for `COc1cc(C2c3cc4c(cc3[C@@H](Nc3ccc(N)cc3)C3COC(=O)[C@H]23)OCO4)cc(OC)c1O` (stereo not given in full) here?
Its growth inhibition is -2%.

What about the growth inhibition (at 3.7 µM) of the same compound?
Its growth inhibition is 12%.

And the growth inhibition (at 11.0 µM)?
Its growth inhibition is 63%.

What about the growth inhibition (at 33.0 µM) of the same compound?
Its growth inhibition is 85% (active).

And the growth inhibition (at 100.0 µM)?
The growth inhibition was 89% (active).

Which results are given for `O=C(c1ccccc1)C1C(c2ccccc2[N+](=O)[O-])N1C1CCCCC1` (stereo not given)?
growth inhibition (at 1.2 µM): 5%; growth inhibition (at 3.7 µM): 19%; growth inhibition (at 11.0 µM): 48%; growth inhibition (at 33.0 µM): 80% (active); growth inhibition (at 100.0 µM): 82% (active)

What does the source list for `CC1CN1C1=C(Cl)C(=O)C(N2CC2C)=C(Cl)C1=O` (stereo not given)?
growth inhibition (at 1.2 µM): 8%; growth inhibition (at 3.7 µM): 21%; growth inhibition (at 11.0 µM): 47%; growth inhibition (at 33.0 µM): 94% (active); growth inhibition (at 100.0 µM): 97% (active)
